Measurements reported in paper PMC4552634, “A New Set of Chemical Starting Points with Plasmodium falciparum Transmission-Blocking Potential for Antimalarial Drug Discovery” (PLoS ONE, 2015).
The campaign covered roughly 13,000 compounds. About 3,200 (25%) showed an effect of 50% or more. The list shows a part of the results. Peptide text beside a SMILES is read from it. * marks the point of attachment. Boc = CC(C)(C)OC(=O)*

Each compound was assayed on P. falciparum stage V gametocytes. Details: 48 h, 5 µM; inhibitor.
Parameters: BacTiter-Glo ATP luminescence viability of purified stage V gametocytes in 384-well plates, per cent inhibition versus DMSO

| SMILES | % Inhibition [%] |
| --- | --- |
| Cc1nn(C2CCS(=O)(=O)C2)c(C)c1C1Nc2ccccc2C(=O)N1Cc1ccc2c(c1)OCO2 (stereo not drawn) [TCMDC-125241] | 62.63 |
| NC(N)=NN=Cc1c2ccc(Cl)cc2c(Cl)c2ccc(Cl)cc12 [TCMDC-137884] | 111.2 |
| Nc1ccc2c(N)c3ccccc3nc2c1 [TCMDC-132034] | 26.54 |
| O=S(=O)(Nc1cccc(CCN2CCC(N3CCCCC3)CC2)c1)c1cccc(C(F)(F)F)c1 [TCMDC-134086] | 60.6 |
| c1ccc(-c2csc(Nc3nc4cc5c(cc4s3)OCO5)n2)nc1 [TCMDC-124550] | 41.05 |
| Cc1cccc2[nH]c(-c3cccc(-c4cccc(NC(=O)CNc5ccc(C(N)=O)cc5)c4)c3)nc12 [TCMDC-132165] | -3.752 |
| COc1cc2nc(N3CCC(CNC(=O)c4cc(Br)c(Br)s4)CC3)nc(N)c2cc1OC.O=C(O)C(F)(F)F [TCMDC-138213] | -9.659 |
| CCN(CC)CCN(CCCc1ccc(-c2ccc(C(F)(F)F)cc2)cc1)C(=O)Cn1c(CCc2cccc(F)c2F)nc(=O)c2ccccc21 [TCMDC-141253] | 67.3 |
| Cc1ccc2cc(NCCCCCCCCON3C(N)=NC(N)=NC34CCCCC4)ccc2n1 [TCMDC-140362] | 9.593 |
| O=C(/C=C/c1ccc(Cl)c(Cl)c1)NCCCCCN1CCC(NC(=O)Nc2cc(Cl)cc(Cl)c2)CC1 [TCMDC-135727] | -63.17 |
| Cc1nc(N)nc(N)c1-c1ccc2ccccc2c1 [TCMDC-137286] | -7.805 |
| CCC(=O)Nc1nnc(Cc2ccc(OC)c(OC)c2)s1 [TCMDC-125741] | -62.68 |
| CCNc1cc(C(=O)N[C@@H](Cc2ccccc2)[C@H](O)CNC23CC4CC(CC(C4)C2)C3)cc(N2CCCCS2(=O)=O)c1 [TCMDC-135352] | 40.45 |
| CN(C)c1ccc(/C=C2\S/C(=N\c3ccccc3)N(c3ccccc3)C2=O)cc1[N+](=O)[O-] [TCMDC-124086] | -8.825 |
| Fc1ccc(-c2cc(NCCCn3ccnc3)nc(-c3cccnc3)n2)cc1 [TCMDC-123785] | 9.204 |
| CCN1CCC(N(Cc2ccc(-c3ccc(C(F)(F)F)cc3)cc2)C(=O)Cn2c(CCc3cccc(F)c3F)cc(=O)c3c2CCC3)CC1 [TCMDC-141265] | 65.76 |
| Cc1cccc(-c2ccc(NC(=O)Nc3ccc4nccc(N5CCN(C)CC5)c4c3)cc2C)n1 [TCMDC-139353] | 26.78 |
| CC(=O)N[C@H](C(=O)Nc1cccc(-c2ccc(-c3nc4cccc(C)c4[nH]3)s2)c1)C(C)C [TCMDC-136855] | 31.89 |
| CN1CCN(c2ccc(CNc3ccc4ncc(-c5cccc(OC(F)(F)F)c5)n4n3)cc2)CC1 [TCMDC-136690] | 11.23 |
| O=C(Nc1ccc(Cl)cc1)c1cccc(S(=O)(=O)NC2CCN(CC3CCCCC3)CC2)c1 [TCMDC-132807] | 80.59 |
| CC(C)COc1ccc(Cl)cc1Cc1nc(-c2nc3ccc(CN(C)C)cc3[nH]2)co1 [TCMDC-136809] | -8.138 |
| NCC1CCCN1Cc1ccc(-c2cccc(-c3nc4ccc(C(F)(F)F)cc4[nH]3)c2)cc1 (centres unmarked) [TCMDC-132990] | 70.04 |

| SMILES | % Inhibition [%] |
| --- | --- |
| O=C(Nc1cccc(-c2ccc(NCCCN3CCCC3)nc2)c1)c1ccccc1 [TCMDC-134145] | 39.43 |
| CO/C(=C\C=C\c1cc2cc(Cl)c(Cl)cc2[nH]1)C(=O)NCCCN1CCN(c2cccc(Cl)c2)CC1 [TCMDC-139141] | 15.28 |
| O=C(NCCc1ccccc1)c1cc(-c2cccnc2)cnc1NCC1CC1 [TCMDC-136700] | 4.382 |
| COCCNC(=O)c1ccc(OC2CCN(CC(C)=Cc3ccccc3)CC2)c(Cl)c1 [TCMDC-124691] | 9.67 |
| c1ccc(CNCc2cccc(-c3cccc(-c4nc5ccccc5[nH]4)c3)c2)cc1 [TCMDC-132698] | -20.89 |
| Clc1cc(Nc2ncnc3sc(C#Cc4ncc[nH]4)cc23)ccc1OCc1ccccn1 [TCMDC-135429] | -6.463 |
| CCCN(CCCCCCNCCc1ccc(Cl)cc1)CCc1ccc(O)c(O)c1 [TCMDC-131274] | 104.4 |
| Cc1ccc(NC(=O)c2ccc(CN3CCCN(CC4CCCCC4)CC3)cc2)cc1 [TCMDC-136397] | -64.33 |
| CC(=O)Oc1c(C2CCN(CCCCNC(=O)c3ccc(NC(=O)c4ccc(Cl)cc4)cc3)CC2)ccc2c1CCCC2 [TCMDC-138649] | 92.78 |
| NC(=O)COc1c(C2CCN(CCCCNC(=O)c3ccc(-c4ccc(Cl)cc4)c(O)c3)CC2)ccc2c1CCCC2 [TCMDC-133379] | 84.67 |
| O=C(Nc1cccc(CN2CCCN(Cc3ccc(O)cc3)CC2)c1)c1cccc(C(F)(F)F)c1 [TCMDC-141836] | -28.76 |
| COC(=O)CC[C@H](NC(=O)[C@H](C)NC(=O)OC(C)(C)C)C(=O)OC [TCMDC-131388] (Boc-Ala-Glu(OMe)-OMe) | -20.52 |
| COc1cccc(NC(=O)N2CCOC(CCN3CCC4(CCc5ccccc54)CC3)(c3ccc(Cl)c(Cl)c3)C2)c1 (centres unmarked) [TCMDC-135330] | -52.33 |
| CC(C)(CNCc1ccc(Cl)c(Cl)c1)c1nc(-c2ccc(Cl)c(O)c2)c(-c2ccncc2)[nH]1 [TCMDC-140688] | 78.8 |
| Cn1ccc(C(=O)Nc2ccc3c(c2)CN(Cc2ccc(N4CCCC4)o2)CCC3)n1 [TCMDC-134722] | -3.632 |
| O=C(/C=C/c1ccc(Cl)c(Cl)c1)NCCCCCN1CCC(c2cn[nH]c2-c2ccccc2)CC1 [TCMDC-139493] | -12.94 |
| Nc1ncc(-c2ccccc2)cc1/C=C/c1cccnc1 [TCMDC-135534] | 59.51 |
| CNC(=O)c1ccccc1Nc1nc(Nc2ccc(CCN3CCN(C)CC3)cc2)ncc1Cl [TCMDC-133800] | 8.334 |
| O=C(CSc1nccn1Cc1ccco1)Nc1cc(C(F)(F)F)ccc1Cl [TCMDC-125134] | 10.58 |
| COc1ccc(CNCc2cccc(-c3csc(-c4nc5ccccc5[nH]4)c3)c2)cc1 [TCMDC-132734] | -55.02 |
| COC(=O)C(=C(C)C)N1C(=O)[C@@H](NC(=O)OCc2ccccc2)[C@H]1SS[C@@H]1[C@H](NC(=O)OCc2ccccc2)C(=O)N1C(C(=O)OC)=C(C)C [TCMDC-132119] | 84.32 |
| COCc1cccc(-c2cc(-c3ccc(S(C)(=O)=O)cc3)cnc2N)c1 [TCMDC-133342] | 35.59 |
